Entries with a potency or affinity are not part of this list. Records with an inconclusive call do not appear. Activity calls are given as the source filed them. How the calls were made is not given here.
Assay: non-specific cell cytotoxicity, dose response, cytotoxicity control for PAX8 inhibitor project, plate reader, dry powder samples (AID 743021)
Settings: cell line, non-specific cytotoxicity counter-screen; series mostly up to 35 µM

Row | SMILES | outcome
1 | NC(=S)c1cn(C2OC(CO)C(O)C2O)c2ncnc(N)c12 (centres undefined) | inactive
2 | O=C(Cc1ccccn1)N1CCCCN2[C@@H](CO)[C@@H](c3ccc(-c4ccc(F)cc4)cc3)[C@@H]2C1 | inactive
3 | CC(=O)OC1CC(OC2C(O)CC(OC3C(O)CC(OC4CCC5(C)C(CCC6C5CC(O)C5(C)C(C7=CC(=O)OC7)CCC65O)C4)OC3C)OC2C)OC(C)C1OC1OC(CO)C(O)C(O)C1O (centres undefined) | inactive
4 | COC1=C(C)C(=O)C2=C(C1=O)C(CO)N1C(C#N)C3CC4C(C1C2N1CCOC41)N3C (centres undefined) | inactive

From PubChem BioAssay
